# According to PubChem BioAssay:
# Where “and” joins values, the source holds several entries; their conditions need not be identical. Equal entries are not always repeated. Calls of active or inactive are those of the source.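 Rule for the calls, unless noted: active = compound raises insulin release from rat beta cells at 5 mM glucose, no numeric limit stated; inactive = the rest.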
# Tests used:
# [1] = Wnt pathway potentiators raising nuclear beta-catenin – imaging, WNT3A-conditioned medium, mouse C2C12, NPC library, primary screen (AID 1117326; in the data active = nuclear beta-catenin stimulation mostly above about 4.2%, no sharp cut-off; inactive = mostly below about 10%; note: reference of the scale not given here); details: stronger effect = higher value
# [2] = stimulators of insulin release from INS-1E, primary screen, cell-based, 5 mM glucose, NPC library (AID 1117329); details: rat INS-1E insulin secretion, at 10 µM, stronger effect = higher value; note: reference of the scale not given here
# [3] = growth inhibition of GSK3B-pretreated HCT116 cells – cell-based, CellTiter-Glo, 0.2 to 20 µM (AID 1117336;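 active = compounds lowering colon cancer cell viability after pretreatment blocking the GSK3B kinase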); details: HCT116 viability after GSK3B inhibitor, at 20 µM, stronger effect = higher value
# [4] = inhibition of endothelial tube formation, primary screen, imaging, VEGF stimulated, CD31 staining, tube area, NPC library (AID 1117340;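 active = compound that reduces growth-factor-driven endothelial tube area in a mixed cell culture, no cutoff stated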); details: VEGF-stimulated ADSC/ECFC co-culture, at 10 µM, stronger effect = higher value
# [5] = GLP1 release stimulators, primary, NCI-H716, NPC library (AID 1117341;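 active = compound raises GLP1 secretion from the human gut endocrine cells, with no numeric limit stated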; note: reference of the scale not given here); details: NCI-H716 cells, at 10 µM, stronger effect = higher value
# [6] = HCT116 colon cancer cell growth inhibition, primary screen, CellTiter-Glo luminescence, NPC library (AID 1117342;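 active = compounds that lower survival of HCT116 colon cancer cells in the luminescence readout, no numeric limit stated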); details: at 20 µM (top of the series)
# [7] = reduced SW480 viability measured with CellTiter-Glo, NPC library, primary (AID 1117343;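 active = compounds that lower viability of the colon cancer cells in the luminescence readout, with no numeric limit stated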); details: CellTiter-Glo luminescence; at 20 µM (top of the series)
# [8] = NPC library primary testing for decreased DLD-1 cell viability via CellTiter-Glo (AID 1117346;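 active = compounds that lower survival of DLD-1 colon cancer cells in the luminescence readout, no cutoff given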); details: DLD-1 viability, CellTiter-Glo luminescence; at 20 µM (top of the series)
# [9] = viability loss with induced miR-34 in A549 – imaging, A549 dox-inducible miR-34, nuclei and caspase counts, primary screen (AID 1347080;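 active = compounds whose cell count with miR-34 switched on is under 0.7 times the count with it off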); details: A549 miR-34 inducible, Hoechst nuclei count, 48 h
# [10] = MELAS cybrid and Rieske KO viability enhancers – cell-based, MELAS cybrids, Rieske KO mouse fibroblasts, CellTiter-Glo, primary screen (AID 1508586;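 active = mean z-score across replicates of 1.96 or higher in either the MELAS or the Rieske mutant cell line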;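 note: z relative to plate mean and SD of compound and empty wells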); details: low glucose
# [11] = compounds altering viability of human ES cells (AID 493140; call rule not given here;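 note: cells exposed to compounds for four days before counting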); details: human embryonic stem cell survival screen; stronger effect = higher value
# [12] = P. berghei load reduction in hepatocytes – cell-based, HepG2, luciferase luminescence, HepG2 viability, primary screen (AID 624349; in the data active = parasite load remaining mostly below about 12%, no sharp cut-off; inactive = mostly above about 10%;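 note: 100% = mean of DMSO negative control wells on the same plate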); details: P. berghei liver stage in HepG2, luciferase luminescence, concentration not given here; parasite load remaining: stronger effect = lower value; viability: measured here: HepG2 viability without parasites
# [13] = galactose survival enhancers in mitochondrial complex I cybrids – cell-based, galactose medium, ATP luminescence, primary screen (AID 1645843;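 active = z-score of at least 1.8 in each of two replicates, scored against plate mean and spread of sample wells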;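 note: positive z means more ATP and so rescue of galactose-driven cybrid death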); details: complex I mutant cybrid cells, 72 h, stronger effect = higher value
# [14] = biological target: NAD(+) hydrolase SARM1 (Homo sapiens) (UniProt Q6SZW1); experiment: blocking NAD cleavage by SARM1 SAM-TIR – cell lysate, NAD-Glo luminescence (AID 1508614;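 active = compound whose remaining NAD level is above about 45 nM, limit read from the data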;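 note: higher remaining NAD means stronger inhibition of SARM1 NADase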); details: SAM-TIR HEK293T lysate NADase, at 1 µM, stronger effect = higher value
# Sequence of NAD(+) hydrolase SARM1 (Homo sapiens) (Q6SZW1 whole entry, looked up): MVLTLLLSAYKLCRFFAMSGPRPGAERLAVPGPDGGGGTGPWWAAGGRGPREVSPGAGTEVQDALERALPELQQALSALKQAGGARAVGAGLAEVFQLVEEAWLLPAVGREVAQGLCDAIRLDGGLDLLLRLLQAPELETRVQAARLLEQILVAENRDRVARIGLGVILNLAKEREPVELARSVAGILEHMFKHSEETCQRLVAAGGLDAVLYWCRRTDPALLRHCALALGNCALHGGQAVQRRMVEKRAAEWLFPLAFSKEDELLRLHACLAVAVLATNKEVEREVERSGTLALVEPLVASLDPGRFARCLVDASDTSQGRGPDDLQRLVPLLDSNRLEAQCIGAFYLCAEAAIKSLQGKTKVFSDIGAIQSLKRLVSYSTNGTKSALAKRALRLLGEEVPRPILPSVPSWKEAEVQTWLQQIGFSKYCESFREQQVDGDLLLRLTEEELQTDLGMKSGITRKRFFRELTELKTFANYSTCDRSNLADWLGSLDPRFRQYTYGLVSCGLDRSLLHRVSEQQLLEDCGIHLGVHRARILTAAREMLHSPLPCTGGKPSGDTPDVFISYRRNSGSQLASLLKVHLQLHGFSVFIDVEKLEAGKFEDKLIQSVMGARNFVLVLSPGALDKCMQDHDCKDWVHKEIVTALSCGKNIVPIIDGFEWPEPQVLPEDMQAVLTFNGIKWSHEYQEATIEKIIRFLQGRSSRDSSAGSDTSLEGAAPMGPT
# [15] = compounds altering circadian rhythm period length – cell-based, LOPAC library, luminescence reporter (AID 2774; call rule not given here;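 note: values are relative to mean of DMSO wells on each plate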); details: circadian reporter cells, at 7 µM, actives lie on both sides
# [16] = measured here: relative caspase fold change +Dox/-Dox
# [17] = measured here: total cells with miR-34 induction, stronger effect = lower value
# [18] = measured here: total cells without miR-34 induction
# [19] = MELAS cybrid survival, CellTiter-Glo 48 h, stronger effect = higher value
# [20] = Rieske KO mouse fibroblast survival, CellTiter-Glo 72 h
structure (smiles),measurement,setting,value
CCCCCCCCCCCC[N+](C)(C)CCOc1ccccc1,nuclear beta-catenin stimulation,[1]; at 10 µM,20.4% (inactive)
same,nuclear beta-catenin stimulation,"[1]; stimulation, at 2 µM",0.6%
same,insulin secretion stimulation,[2],5.9% (inactive)
same,viability decrease,[3],110% (active)
same,tube area decrease,[4],111% (active)
same,GLP1 secretion stimulation,[5],67% (active)
same,inhibition of viability,[6],112% (active)
same,viability decrease (inhibition),[7],134% (active)
same,viability decrease (inhibition),[8],101% (active)
same,fold change,"[9]; stronger effect = lower value, cell number ratio, induced over uninduced",0.988 (inactive)
same,fold change,[9]; [16],0.958
same,cell count,[9]; [17],6790
same,cell count,[9]; [18],6870
same,z-score,[10]; [19],-0.488 (inactive)
same,z-score,[10]; [20],-0.197
CCC1(c2cccc(O)c2)CCCCN(C)C1 (stereo not drawn),survival,[11],2.75 (inactive)
same,parasite load remaining,[12],114% (inactive)
same,viability,[12],77.7%
same,nuclear beta-catenin stimulation,[1]; at 10 µM,-0.6% (inactive)
same,nuclear beta-catenin stimulation,"[1]; stimulation, at 2 µM",-0.3%
same,insulin secretion stimulation,[2],19.8% (inactive)
same,viability decrease,[3],10.8% (inactive)
same,tube area decrease,[4],-4.7% (inactive)
same,GLP1 secretion stimulation,[5],1.4% (inactive)
same,inhibition of viability,[6],-13.6% (inactive)
same,viability decrease (inhibition),[7],57% (active)
same,viability decrease (inhibition),[8],13.3% (inactive)
same,fold change,[9]; stronger effect = lower value,0.914 (inactive) and 0.925 (inactive)
same,fold change,[9]; [16],0.54 and 0.493
same,cell count,[9]; [17],8800 and 7600
same,cell count,[9]; [18],9630 and 8210
same,z-score,[10]; [19],-0.204 (inactive) and -0.911 (inactive)
same,z-score,[10]; [20],-0.179 and 0.197
CCOC(=O)C=C(C)C=CC[C@@H](C)CCCC(C)C,nuclear beta-catenin stimulation,[1]; at 10 µM,0.8% (inactive)
same,nuclear beta-catenin stimulation,"[1]; stimulation, at 2 µM",-0.1%
same,insulin secretion stimulation,[2],1.05% (inactive)
same,GLP1 secretion stimulation,[5],-6.5% (inactive)
CCC(C(N)=O)N1CCCC1=O (stereo not drawn),nuclear beta-catenin stimulation,[1]; at 10 µM,-0.1% (inactive)
same,nuclear beta-catenin stimulation,"[1]; stimulation, at 2 µM",-0.2%
same,insulin secretion stimulation,[2],1.4% (inactive)
same,viability decrease,[3],-0.8% (inactive)
same,tube area decrease,[4],-18.3% (inactive)
same,GLP1 secretion stimulation,[5],0.6% (inactive)
same,inhibition of viability,[6],-4.9% (inactive)
same,viability decrease (inhibition),[7],-0.6% (inactive)
same,viability decrease (inhibition),[8],-1.1% (inactive)
same,fold change,[9]; stronger effect = lower value,0.925 (inactive) and 0.884 (inactive)
same,fold change,[9]; [16],1.53 and 10.7
same,cell count,[9]; [17],9780 and 8770
same,cell count,[9]; [18],10600 and 9920
same,z-score,[10]; [19],2 (active)
same,z-score,[10]; [20],0.478
same,z-score,[13],0.645 (inactive)
NCc1cccnc1,nuclear beta-catenin stimulation,[1]; at 10 µM,0.8% (inactive)
same,nuclear beta-catenin stimulation,"[1]; stimulation, at 2 µM",1.2%
same,insulin secretion stimulation,[2],-1.3% (inactive)
same,viability decrease,[3],16.9% (inactive)
same,tube area decrease,[4],-11.1% (inactive)
same,GLP1 secretion stimulation,[5],0% (inactive)
same,inhibition of viability,[6],-22.4% (active)
same,viability decrease (inhibition),[7],1.8% (inactive)
same,viability decrease (inhibition),[8],-13.1% (inactive)
same,fold change,[9]; stronger effect = lower value,0.867 (inactive)
same,fold change,[9]; [16],0.915
same,cell count,[9]; [17],7820
same,cell count,[9]; [18],9010
same,remaining NAD,[14],10 nM (inactive)
NCCC[C@H](N)C(=O)O,nuclear beta-catenin stimulation,[1]; at 10 µM,1.2% (inactive)
same,nuclear beta-catenin stimulation,"[1]; stimulation, at 2 µM",1.6%
same,insulin secretion stimulation,[2],-2.2% (inactive)
same,viability decrease,[3],-5.15% (inactive)
same,tube area decrease,[4],-2.1% (inactive)
same,GLP1 secretion stimulation,[5],1.4% (inactive)
same,inhibition of viability,[6],-35.4% (inactive)
same,viability decrease (inhibition),[7],98.1% (active)
same,viability decrease (inhibition),[8],0.35% (inactive)
same,remaining NAD,[14],10 nM (inactive)
COC(C)(C)CCCC(C)C/C=C/C(C)=C/C(=O)OC(C)C (stereo not drawn),nuclear beta-catenin stimulation,[1]; at 10 µM,2% (inactive)
same,nuclear beta-catenin stimulation,"[1]; stimulation, at 2 µM",1%
same,insulin secretion stimulation,[2],1.35% (inactive)
same,viability decrease,[3],30.9% (inactive)
same,tube area decrease,[4],2.7% (inactive)
same,GLP1 secretion stimulation,[5],3.9% (inactive)
same,inhibition of viability,[6],42% (inactive)
same,viability decrease (inhibition),[7],9.6% (inactive)
same,viability decrease (inhibition),[8],17.2% (inactive)
same,remaining NAD,[14],10 nM (inactive)
CCN[C@@H](C)Cc1cccc(C(F)(F)F)c1,nuclear beta-catenin stimulation,[1]; at 10 µM,3% (inactive)
same,nuclear beta-catenin stimulation,"[1]; stimulation, at 2 µM",2.2%
same,insulin secretion stimulation,[2],8.8% (inactive)
same,viability decrease,[3],-3.65% (inactive)
same,tube area decrease,[4],29.2% (active)
same,GLP1 secretion stimulation,[5],1.3% (inactive)
same,inhibition of viability,[6],-3.9% (inactive)
same,viability decrease (inhibition),[7],17.9% (inactive)
same,viability decrease (inhibition),[8],-6.6% (inactive)
same,z-score,[10]; [19],-1.11 (inactive)
same,z-score,[10]; [20],0.177
O=C(NC(=O)c1c(F)cccc1F)Nc1ccc(Cl)c(Oc2ncc(C(F)(F)F)cc2Cl)c1,nuclear beta-catenin stimulation,[1]; at 10 µM,1.2% (inactive)
same,nuclear beta-catenin stimulation,"[1]; stimulation, at 2 µM",-0.3%
same,insulin secretion stimulation,[2],0.25% (inactive)
same,GLP1 secretion stimulation,[5],-8.7% (inactive)
O=C(NCNC(=O)NC1C(=O)NC(=O)N1CO)NC1C(=O)NC(=O)N1CO (stereo not drawn),survival,[11],33.2 (inactive)
same,parasite load remaining,[12],92.1% (inactive)
same,viability,[12],79.2%
same,nuclear beta-catenin stimulation,[1]; at 10 µM,-1.7% (inactive)
same,nuclear beta-catenin stimulation,"[1]; stimulation, at 2 µM",0.2%
same,insulin secretion stimulation,[2],1.2% (inactive)
same,viability decrease,[3],-3.4% (inactive)
same,tube area decrease,[4],-8.4% (inactive)
same,GLP1 secretion stimulation,[5],-0.8% (inactive)
same,inhibition of viability,[6],-1.8% (inactive)
same,viability decrease (inhibition),[7],3.1% (inactive)
same,viability decrease (inhibition),[8],8.4% (inactive)
same,fold change,[9]; stronger effect = lower value,0.914 (inactive)
same,fold change,[9]; [16],0.72
same,cell count,[9]; [17],9340
same,cell count,[9]; [18],10200
same,z-score,[10]; [19],0.818 (inactive)
same,z-score,[10]; [20],0.0717
C[C@]12CCC(=O)C=C1CC[C@@H]1[C@@H]2CC[C@]2(C)C(=O)CC[C@@H]12,period change,[15],0.09 h (inactive)
same,nuclear beta-catenin stimulation,[1]; at 10 µM,-0.1% (inactive)
same,nuclear beta-catenin stimulation,"[1]; stimulation, at 2 µM",-1.6%
same,insulin secretion stimulation,[2],2.4% (inactive)
same,viability decrease,[3],64.9% (active)
same,tube area decrease,[4],-7% (inactive)
same,GLP1 secretion stimulation,[5],-2.7% (inactive)
same,inhibition of viability,[6],68.5% (active)
same,viability decrease (inhibition),[7],23.5% (inactive)
same,viability decrease (inhibition),[8],45.9% (inactive)
C[C@@H]1CN(C2CCC(C#N)(c3ccc(F)cc3)CC2)CC[C@]1(C(=O)O)c1ccccc1 (stereo partly drawn),survival,[11],4.42 (inactive)
same,parasite load remaining,[12],126% (inactive)
same,viability,[12],76.2%
same,nuclear beta-catenin stimulation,[1]; at 10 µM,0% (inactive)
same,nuclear beta-catenin stimulation,"[1]; stimulation, at 2 µM",0.4%
same,insulin secretion stimulation,[2],-1.7% (inactive)
same,viability decrease,[3],18.6% (inactive)
same,tube area decrease,[4],9.6% (inactive)
same,GLP1 secretion stimulation,[5],1.1% (inactive)
same,inhibition of viability,[6],15.3% (inactive)
same,viability decrease (inhibition),[7],33.5% (inactive)
same,viability decrease (inhibition),[8],30.7% (inactive)
same,fold change,[9]; stronger effect = lower value,0.976 (inactive)
same,fold change,[9]; [16],0.701
same,cell count,[9]; [17],9400
same,cell count,[9]; [18],9630
same,z-score,[10]; [19],-1.75 (inactive)
same,z-score,[10]; [20],-1.19
